Over roughly 1,600 compounds, “Hit score” has its median near 0.13; the highest 2% begin near 0.46. The sample as a whole holds a higher share of the highest values than the screen did. *1 amine or outer side, *2 acyl side, *3 side chain or, on linkers, in order; H or OH if unused. Where a SMILES comes first, the peptide text is derived from it. Bridges are numbered along the chain shown (N, C = ends). [ ]: non-standard residue; d: D form. The star is where a group is joined. pTerphenylCO(4''-OnC5H11) = CCCCCOc1ccc(-c2ccc(-c3ccc(C(=O)*)cc3)cc2)cc1; Orn(4R-OH,5R-OH) = O=C([C@H](C[C@@H](O)[C@@H](O)N[*:3])N[*:1])[*:2]; hTyr(3S-OH,4S-OH) = N[C@H](C(=O)O)[C@H](O)[C@@H](O)c1ccc(O)cc1; Pro(3S-OH,4S-Me) = C[C@H]1CN[C@H](C(=O)O)[C@H]1O; Hyp = O=C(O)[C@@H]1C[C@@H](O)CN1
tested on: SARS-CoV-2; assay: Antiviral activity against SARS-CoV-2 (USA-WA1/2020 strain) measured by imaging in HRCE cells at MOI 0.4 after 96 hrs (reported as hit score from 0-1 for on-disease vs off-disease activity: scores >0.6 considered hits); format: functional, Homo sapiens

Row | Compound | Hit score
1 | CC(COc1ccccc1Cc1ccccc1)N1CCCCC1 (stereo not drawn) [BENPROPERINE] | 0.02777
2 | CCCCc1nc(Cl)c(C(=O)O)n1Cc1ccc(-c2ccccc2-c2nn[nH]n2)cc1 [CARBOXYLIC ACID METABOLITE] | 0.01747
3 | CN(C)C(=O)c1cc2cnc(Nc3ccc(N4CCNCC4)cn3)nc2n1C1CCCC1 [RIBOCICLIB] | 0.1227
4 | C#C[C@]1(O)CC[C@H]2[C@@H]3CCC4=CC(=O)CC[C@@H]4[C@H]3CC[C@@]21C [NORETHINDRONE] | 0.1388
5 | CNC(=O)c1cccc(NC(=O)N2CCC(Oc3ccccc3Cl)CC2)c1 | 0.1005
6 | C=C1CC[C@H](O)C/C1=C/C=C1\CCC[C@]2(C)[C@@H]([C@H](C)CCCC(C)(C)O)CC[C@@H]12 [CALCIFEDIOL ANHYDROUS] | 0.4579
7 | COc1cc(N2CCC(N3CCN(C)CC3)CC2)ccc1Nc1ncc(Cl)c(Nc2ccccc2P(C)(C)=O)n1 [BRIGATINIB] | 0.1463
8 | CO[C@]12C[C@@H](COC(=O)c3cncc(Br)c3)CN(C)[C@@H]1Cc1cn(C)c3cccc2c13 [NICERGOLINE] | 0.1321
9 | CO[C@@]1(NC(=O)CSC[C@@H](N)C(=O)O)C(=O)N2C(C(=O)O)=C(CSc3nnnn3C)CS[C@@H]21 [CEFMINOX] | 0.1316
10 | CC(C)OC(=O)CCC/C=C\C[C@@H]1[C@@H](/C=C/C(F)(F)COc2ccccc2)[C@H](O)C[C@@H]1O [TAFLUPROST] | 0.14
11 | CO[C@H]1C[C@@H]2CC[C@@H](C)[C@@](O)(O2)C(=O)C(=O)N2CCCC[C@H]2C(=O)O[C@H]([C@H](C)C[C@@H]2CC[C@@H](OC(=O)C(C)(CO)CO)[C@H](OC)C2)CC(=O)[C@H](C)/C=C(\C)[C@@H](O)[C@@H](OC)C(=O)[C@H](C)C[C@H](C)/C=C/C=C/C=C/1C [TEMSIROLIMUS] | 0.4599
12 | Cc1c(O)cccc1C(=O)N[C@@H](CSc1ccccc1)[C@H](O)CN1C[C@H]2CCCC[C@H]2C[C@H]1C(=O)NC(C)(C)C | 0.1621
13 | O=C1NC(c2ccccc2)(c2ccccc2)C(=O)N1COP(=O)(O)O [FOSPHENYTOIN] | -0.01075
14 | O=C(O)c1cccc(-c2noc(-c3ccccc3F)n2)c1 | 0.2151
15 | CCC(C)(C)C(=O)O[C@H]1C[C@@H](C)C=C2C=C[C@H](C)[C@H](CC[C@@H]3C[C@@H](O)CC(=O)O3)[C@H]21 [SIMVASTATIN] | 0.1206
16 | CCc1cc(/C(C)=N/OCc2ccc(C3CCCCC3)c(C(F)(F)F)c2)ccc1CN1CC(C(=O)O)C1 [SIPONIMOD] | -0.1293
17 | C=CC[C@@H]1/C=C(\C)C[C@H](C)C[C@H](OC)[C@H]2O[C@@](O)(C(=O)C(=O)N3CCCC[C@H]3C(=O)O[C@H](/C(C)=C/[C@@H]3CC[C@@H](O)[C@H](OC)C3)[C@H](C)[C@@H](O)CC1=O)[C@H](C)C[C@@H]2OC [TACROLIMUS ANHYDROUS] | 0.3285
18 | CC(C)CN(C[C@@H](O)[C@H](Cc1ccccc1)NC(=O)O[C@H]1CO[C@H]2OCC[C@H]21)S(=O)(=O)c1ccc(N)cc1 | 0.38
19 | OCC(O)COc1cccc2ccccc12 (stereo not drawn) | 0.1908
20 | COc1cc(C)c2c(Oc3cccc(C(F)(F)F)c3)c(OC)cc(NC(C)CCCN)c2n1.O=C(O)CCC(=O)O (stereo not drawn) [TAFENOQUINE SUCCINATE] | 0.101
21 | NS(=O)(=O)c1cc(-c2nnn[nH]2)c(NCc2cccs2)cc1Cl [AZOSEMIDE] | 0.09549
22 | CNC(=O)c1cc(Oc2ccc(NC(=O)Nc3ccc(Cl)c(C(F)(F)F)c3)cc2)ccn1 [SORAFENIB] | 0.2484
23 | O=C(CNc1cccc(Cl)c1)NC1CCCN(c2ncnc3[nH]ccc23)C1 (stereo not drawn) | 0.1071
24 | CO[C@@]1(NC(=O)C2SC(=C(C(N)=O)C(=O)O)S2)C(=O)N2C(C(=O)O)=C(CSc3nnnn3C)CS[C@@H]21 (stereo partly drawn) [CEFOTETAN] | 0.1396
25 | C[C@H](CCC(=O)O)[C@H]1CC[C@H]2[C@@H]3[C@@H](O)C[C@@H]4C[C@H](O)CC[C@]4(C)[C@H]3CC[C@]12C [URSODIOL] | 0.2784
26 | CO/N=C(\C(=O)N[C@@H]1C(=O)N2C(C(=O)O)=C(CSc3nnnn3C)CS[C@H]12)c1csc(N)n1 [CEFMENOXIME] | 0.1641
27 | CO[C@H]1C[C@@H]2CC[C@@H](C)[C@@](O)(O2)C(=O)C(=O)N2CCCC[C@H]2C(=O)O[C@H]([C@H](C)C[C@@H]2CC[C@@H](O)[C@H](OC)C2)CC(=O)[C@H](C)/C=C(\C)[C@@H](O)[C@@H](OC)C(=O)[C@H](C)C[C@H](C)/C=C/C=C/C=C/1C [SIROLIMUS] | 0.6828

Row | Compound | Hit score
28 | C[C@H](/C=C/[C@H](C)C(C)(C)O)[C@H]1CC[C@H]2/C(=C/C=C3C[C@@H](O)C[C@H](O)C3)CCC[C@]12C [PARICALCITOL] | 0.5764
29 | CC(C)(C)NCC(O)COc1ccc(NC(=O)NC2CCCCC2)cc1 (stereo not drawn) [TALINOLOL] | 0.1441
30 | CC1(C)S[C@@H]2[C@H](NC(=O)Cc3ccccc3)C(=O)N2[C@H]1C(=O)O [PENICILLIN G] | 0.164
31 | Cc1nc2ccccc2n1Cc1ccc(Cl)cc1 [CHLORMIDAZOLE] | -0.04269
32 | CO[C@H]1C(=O)[C@]2(C)[C@@H](OC)C[C@H]3OC[C@@]3(OC(C)=O)[C@H]2[C@H](OC(=O)c2ccccc2)[C@]2(O)C[C@H](OC(=O)[C@H](O)[C@@H](NC(=O)OC(C)(C)C)c3ccccc3)C(C)=C1C2(C)C [CABAZITAXEL] | -0.8282
33 | CC1(C)S[C@@H]2[C@H](NC(=O)COc3ccccc3)C(=O)N2[C@H]1C(=O)O [PENICILLIN V] | 0.002553
34 | N#Cc1ccnc(N2C(=O)CC[C@H]2C(=O)N(c2cncc(F)c2)[C@H](C(=O)NC2CC(F)(F)C2)c2ccccc2Cl)c1 [IVOSIDENIB] | 0.2722
35 | NCCCC[C@H](N)C(=O)O.N[C@@H](CSCC(=O)O)C(=O)O.O | 0.1749
36 | C[C@H](C(=O)O)c1ccc(-c2ccccc2)c(F)c1 [ESFLURBIPROFEN] | 0.1907
37 | CCCCCCCC/C=C/CCCCCCCC(=O)OC[C@H]1O[C@@H](n2ccc(N)nc2=O)C(F)(F)[C@@H]1O [GEMCITABINE ELAIDATE] | 0.08488
38 | CC[C@@H](CO)NC(=O)[C@@H]1C=C2c3cccc4[nH]cc(c34)C[C@H]2N(C)C1 [METHYLERGONOVINE] | 0.219
39 | C[C@H]1C[C@@H]2[C@H]([C@@H](O)C[C@@]3(C)[C@H]2CC[C@]3(O)C(=O)CO)[C@@]2(C)C=CC(=O)C=C12 [METHYLPREDNISOLONE] | 0.1629
40 | Cc1nccn1CCC(C(N)=O)(c1ccccc1)c1ccccc1 [IMIDAFENACIN] | 0.008612
41 | COC(=O)C[C@](O)(CCC(C)(C)O)C(=O)O[C@@H]1C(OC)=C[C@]23CCCN2CCc2cc4c(cc2[C@H]13)OCO4 [HARRINGTONINE] | 0.07403
42 | COc1ccccc1OC(=O)c1ccccc1OC(C)=O [GUACETISAL] | 0.1414
43 | N#Cc1c(N2C[C@@H]3NCCO[C@H]3C2)c(F)cc2c(=O)c(C(=O)O)cn(C3CC3)c12 [FINAFLOXACIN] | 0.04952
44 | CC[C@]1(O)C[C@@H]2CN(CCc3c([nH]c4ccccc34)[C@@](C(=O)OC)(c3cc4c(cc3OC)N(C)[C@H]3[C@@](O)(C(=O)OC)[C@H](OC(C)=O)[C@]5(CC)C=CCN6CC[C@]43[C@@H]65)C2)C1 [VINBLASTINE] | 0.2235
45 | CCCCCOc1ccc(-c2ccc(-c3ccc(C(=O)N[C@H]4C[C@@H](O)[C@@H](O)NC(=O)[C@@H]5[C@@H](O)[C@@H](C)CN5C(=O)[C@H]([C@@H](C)O)NC(=O)[C@H]([C@H](O)[C@@H](O)c5ccc(O)cc5)NC(=O)[C@@H]5C[C@@H](O)CN5C(=O)[C@H]([C@@H](C)O)NC4=O)cc3)cc2)cc1 [ANIDULAFUNGIN] ({pTerphenylCO(4''-OnC5H11)}-[Orn(4R-OH,5R-OH)]T[Hyp][hTyr(3S-OH,4S-OH)]T[Pro(3S-OH,4S-Me)]; lactam 1-C) | 0.1907
46 | C=C1CC[C@H](O)C/C1=C/C=C1\CCC[C@]2(C)[C@@H]([C@H](C)CC[C@@H](O)C(C)(C)O)CC[C@@H]12 [SECALCIFEROL] | 0.3632
47 | COc1cc([C@@H]2c3cc4c(cc3[C@@H](O[C@@H]3O[C@@H]5CO[C@@H](C)O[C@H]5[C@H](O)[C@H]3O)[C@H]3COC(=O)[C@H]23)OCO4)cc(OC)c1OP(=O)(O)O [ETOPOSIDE PHOSPHATE] | 0.05858
48 | CC1=C(C)C(=O)C(CCCCCCCCCC[P+](c2ccccc2)(c2ccccc2)c2ccccc2)=CC1=O | 0.06177
49 | O=C(O)c1cc2ccccc2c(Cc2c(O)c(C(=O)O)cc3ccccc23)c1O [PAMOIC ACID] | 0.0734
50 | Cc1ccc(C(=O)Nc2ccc(CN3CCN(C)CC3)c(C(F)(F)F)c2)cc1C#Cc1cnc2cccnn12 [PONATINIB] | 0.5086
51 | Oc1c(Cl)cc(Cl)c(Cl)c1Cc1c(O)c(Cl)cc(Cl)c1Cl [HEXACHLOROPHENE] | 0.5286
52 | C[C@@H]1C[C@H]2[C@@H]3CCC4=CC(=O)C=C[C@]4(C)[C@@]3(F)[C@@H](O)C[C@]2(C)[C@@]1(O)C(=O)COP(=O)([O-])[O-].[Na+].[Na+] [DEXAMETHASONE SODIUM PHOSPHATE] | 0.2627
53 | CCCCCCC(=O)O[C@H]1CC[C@H]2[C@@H]3CCC4=CC(=O)CC[C@]4(C)[C@H]3CC[C@]12C [TESTOSTERONE ENANTHATE] | 0.1237
